What follows are compounds tested against AMP-activated protein kinase, AMPK (Homo sapiens) (UniProt P54646+O43741+P54619+Q9UGJ0+Q9Y478+Q13131+Q9UGI9) (assay: AMP-dependent Kinase enzyme assay. An in vitro enzyme assay that detects ADP turnover that is directly proportional to AMPK activity. This uses naive AMPK that is activated during the assay with MK-8722). Conditions: 30 µM.
Type: functional
Design: scale not given: direction of the effect not stated beside the values

| SMILES | Percent Effect [%] |
| --- | --- |
| CN(C)C(=O)COC[C@]12COC[C@H]1CN(CC1CCC1)C2 | -10.5 |
| COCCN1CC[C@H](O)[C@@H]1Cc1ccccc1 | -0.98 |
| Cc1cc(O)nc(C2CCCN(Cc3ccncc3)C2)n1 (stereo not given) | 4.7 |
| CN(C)C(=O)c1ccc2c(c1)N(C)C(CC(=O)NCc1ccno1)CO2 (stereo not given) | -9.68 |
| COc1c(CNCc2ccc(C(=O)NC3CC3)cc2)c(C)nn1C | -1.46 |
| CN(C)CC1CN(C(=O)NCc2ccccc2)Cc2nccn2C1 (stereo not given) | -1.1 |
| CC(=O)NCC(=O)N1CCC2(CC1)CN(c1cccnc1)C(=O)CO2 | -3.23 |
| O=C(NCCN1CCOCC1)c1cc(-c2ccc3c(c2)CCO3)n[nH]1 | 3.38 |
| CC(C)c1cc(NC(=O)CN2CCCC2Cn2cccn2)on1 (stereo not given) | -3.45 |
| CCC(=O)Nc1nnc(CCCOc2ccccc2)s1 | 6.74 |
| Cc1cc(C)n(C2CCCN(C(=O)C3=NN(C)C(=O)CC3)C2)n1 (stereo not given) | -18.2 |
| CC1CCc2nc(O)c(C(=O)NCc3cccc(F)c3)cc2C1 (stereo not given) | 11.6 |
| Cc1nc2c(c(NC3CC3)n1)CCN(C(=O)C(C)(C)O)CC2 | 2.64 |
| CCCN1CCC(N(Cc2ncc(C)o2)C(C)=O)C1 (stereo not given) | -14.9 |
| O=C1NCCN1C1CCCN(Cc2coc(-c3ccc(F)cc3)n2)C1 (stereo not given) | -13.5 |
| Cc1noc(C)c1CN(C)CC1CCCN1c1cccnn1 (stereo not given) | 1.18 |
| Cc1noc(C)c1CN1C(=O)[C@H]2CC[C@@H]1CN(Cc1cccnc1N)C2 | 15.3 |
| Cc1cc(C)n(CC2CCCCN2Cc2cscn2)n1 (stereo not given) | -3.15 |
| Cc1cc(CNC(=O)C2CCCCN2C(=O)OC(C)(C)C)no1 (stereo not given) | -5.58 |
| O=C(c1csc(-c2cccs2)n1)N1CCCC1Cn1cccn1 (stereo not given) | -6.24 |

| SMILES | Percent Effect [%] |
| --- | --- |
| O=C(CSCC1CC1)N1CCCC(c2nccn2Cc2ccncc2)C1 (stereo not given) | -12.9 |
| CCN1CC(C(=O)N2CCC(Oc3ccccc3Cl)CC2)CC1=O (stereo not given) | 6.94 |
| CNC(=O)CCNC(=O)c1cccc(Cn2nc(C)cc2C)c1 | 1.31 |
| CN(CC(=O)N1CCCC1Cn1cccn1)C1CC1 (stereo not given) | -1.88 |
| O=C(Cn1nc(-c2ccc(F)cc2)oc1=O)Nc1ccccc1 | -0.861 |
| Cc1cnccc1N1CCCN(C(=O)CCCc2cn[nH]c2)CC1 | -5.34 |
| Cc1ncccc1CNCC1CCN(CC(O)c2ccccc2)CC1 (stereo not given) | -5.86 |
| CCc1nc(CN(C)C2CCN(Cc3cnc(C)cn3)C2)no1 (stereo not given) | -1.25 |
| CSc1ccc(NC(=O)Nc2ccc3c(c2)N(S(C)(=O)=O)CC3)cc1 | -4.52 |
| O=C(Cn1ccc2c(Cl)cccc21)N[C@@H](C(=O)O)c1ccccc1 | 6.31 |
| Cc1ccc(C2CSCCN2C(=O)c2ccsc2)o1 (stereo not given) | 5.16 |
| COc1ccc(NC(=O)CNc2ccc(Br)cc2F)cc1 | 9.89 |
| CNS(=O)(=O)c1cccc(CNc2cc(C(F)(F)F)ccn2)c1 | 12.6 |
| CN(C)c1ccc(CCNC(=O)C2CCC(=O)N(C3CCCC3)C2)cc1 (stereo not given) | 1.17 |
| CC(C)c1nn(C)c(N2CCOCC2)c1CN[C@H](C)CO | -9.46 |
| Cc1nccn1CC1CCCN1S(=O)(=O)Cc1ccon1 (stereo not given) | -1.52 |
| COc1cccc(OCCNC(=O)CN2CCN(C)CC2C)c1 (stereo not given) | -5.8 |
| Cc1cc(C)cc(N(C)S(=O)(=O)c2cc(C(=O)O)cs2)c1 | -10.8 |
| CCOc1cccc(C(C)NCc2ccc(OC)c(OC)c2OC)c1 (stereo not given) | -4.66 |
| CC(NC(=O)CNCCn1cccn1)c1ccc2c(c1)CCCC2 (stereo not given) | -1.74 |
